The campaign covered roughly 1,200 compounds. About 400 (33%) were called active. No rule for the calls is given here. The list is a sample of the results. Measured potencies and affinities stand elsewhere.
Assay: mammalian cell cytotoxicity, dose response, cytotoxicity control (AID 434958);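 also: cells exposed to compound for 72 hours before readout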
Details: cytotoxicity counter-screen; series mostly up to 40 µM; viability: at the top concentration

SMILES | viability
COc1ccc(C2(CNC(=O)c3cc([N+](=O)[O-])cc([N+](=O)[O-])c3)CCCC2)cc1OC | 95.8% (inactive)
CN1C2CCC1CC(OC(=O)c1ccc([N+](=O)[O-])cc1)C2 (stereo not drawn) | 104% (inactive)
CCC(=O)c1ccc(OCc2ccc(C(=O)OC)cc2)c(OC)c1 | 106% (inactive)
O=C(COC(=O)Cc1ccc(S(=O)(=O)N2CCCCC2)s1)Nc1ccc2c(c1)OCO2 | 97% (inactive)
CC(=O)Nc1ccc(SCC(=O)c2cc(C)n(CC(F)(F)F)c2C)cc1 | 95.3% (inactive)
CCOC(=O)Cn1c(=NC(=O)C2CC2)sc2c(C)cc(C)cc21 | 97.5% (inactive)
O=C(COc1ccccc1[N+](=O)[O-])N(Cc1cccc(Br)c1)C1CCS(=O)(=O)C1 (stereo not drawn) | 95% (inactive)
O=C(OCC(=O)N(Cc1ccccc1)C1CCS(=O)(=O)C1)c1cc2c(s1)CCCC2 (stereo not drawn) | 87.1% (inactive)
Cc1ccc(C(=O)NCC2(c3ccccc3)CCCC2)cc1 | 81% (inactive)
CC(NC(=O)CSc1nc2ccccc2c(=O)[nH]1)c1ccccc1 (stereo not drawn) | 91.8% (inactive)
COCCNC(C(=O)Nc1ccc(C)cc1[N+](=O)[O-])c1ccccc1 (stereo not drawn) | 96.9% (inactive)
CCOC(=O)COc1nc(-c2ccc(Cl)cc2)cc(-c2ccco2)c1C#N | 98.2% (inactive)
CN(c1ccc(OCC(=O)OCC(=O)c2c(N)n(C)c(=O)n(C)c2=O)cc1)S(=O)(=O)c1ccc2ccccc2c1 | 99.8% (inactive)
CC1(C)CC(CCNC(=O)CCl)(c2ccccc2)CCO1 (stereo not drawn) | 81.7% (inactive)
Cn1ccnc1C(=O)Cc1ccc([N+](=O)[O-])cc1 | 94.1% (inactive)
CCOC(=O)c1sc(NC(=O)CSc2n[nH]c(CC(C)C)n2)nc1C | 86.7% (inactive)
Cc1ccccc1C(=O)NC(=S)Nc1sc2c(c1C#N)CCC(C)C2 (stereo not drawn) | 90.5% (inactive)
CCOC(=O)c1c(NC(=O)C(=O)N/N=C/c2ccccc2OC)sc2c1CCCCC2 | 96.4% (inactive)
Cc1cc(C(=O)CSc2nnnn2-c2ccccc2)c(C)n1-c1ccc2c(c1)OCO2 | 81.2% (inactive)
O=C(Nc1nc(-c2ccc(F)c(F)c2)cs1)c1cnccn1 | 82.3% (inactive)
COc1c(NC(C)=O)c2ccccc2c2ccccc12 | 106% (inactive)
COc1ccc2nc(SCc3cccc(C)c3)nc(C)c2c1 | 85.5% (inactive)

SMILES | viability
NC(=S)N/N=C/c1cccc(/C=N/NC(N)=S)c1 | 93.9% (inactive)
O=C(Cn1c(=O)c2cccn2c2ccccc21)NCCc1ccc(Cl)cc1 | 104% (inactive)
Cc1ccc(-n2ncc3c(=O)n(CC#N)cnc32)cc1C | 89% (inactive)
COc1ccc(C2CC(c3c(-c4ccccc4)c4cc(Cl)ccc4[nH]c3=O)=NN2S(C)(=O)=O)cc1 (stereo not drawn) | 85.1% (inactive)
CC(=O)c1sc(N/N=C\c2ccc(N(C)C)cc2)nc1C | 96.8% (inactive)
CC(C)c1ccc(/C=C/C(=O)NC2CCCCC2)cc1 | 101% (inactive)
CN(C)/N=C/c1ccc(/C=N/NC(N)=S)o1 | 95.5% (inactive)
O=C(N/N=C/c1cccc(Br)c1)c1ccc(Cn2cc(Br)cn2)o1 | 100% (inactive)
CC1(C)C2CC=C(/C=N/NC(=O)c3ccccc3O)C1C2 (stereo not drawn) | 88.5% (inactive)
O=C1OC(c2ccco2)=N/C1=C\c1ccc(-c2cccc(C(F)(F)F)c2)o1 | 90.5% (inactive)
CC1=NN(c2ccccc2)C(=O)/C1=C/c1c(O)[nH]c(=S)[nH]c1=O | 96.3% (inactive)
Cc1cc(N2CCN(c3ccccc3)CC2)nc2ccccc12 | 85.2% (inactive)
COc1ccc(NC(=O)C(Cc2ccccc2)n2cccc2)c(OC)c1 (stereo not drawn) | 97.5% (inactive)
CCCN1C(=O)c2ccc(C(=O)Nc3cc(C)on3)cc2C1=O | 99.8% (inactive)
COc1ccc(OC)c(NC(=O)CSC2=C(C#N)C(c3ccco3)C3=C(CCCC3=O)N2)c1 (stereo not drawn) | 89.4% (inactive)
CC(=O)c1ccc(-n2c(C)ccc2-c2ccccc2)cc1 | 91.2% (inactive)
COc1cc(NC(=S)NC(=O)c2cccs2)ccc1NC(=O)C(C)C | 86.8% (inactive)
Cc1ccc(/C=C/C(=O)OCC(=O)NC(C)c2ccccc2)o1 (stereo not drawn) | 95.2% (inactive)
CCOC(=O)N1CCC(N2CCN(S(=O)(=O)c3ccc(Cl)cc3)CC2)CC1 | 98.2% (inactive)
COc1ccc(-c2csc(Nc3ccc(C)cn3)n2)cc1OC | 89.5% (inactive)
Cc1nnnn1/C(=C\c1ccccc1)C(=O)OCC(=O)Nc1ccc(Cl)cc1F | 101% (inactive)
Cc1ccccc1OCC(=O)Nc1ccccc1-c1ccccc1 | 86.1% (inactive)

SMILES | viability
c1ccc(-c2noc(-c3cccc4ccccc34)n2)cc1 | 93.3% (inactive)
O=C(CC(=O)c1ccccc1)Nc1ccc2c(c1)OCCO2 | 104% (inactive)
O=C(Cc1ccccc1Cl)Nc1nc2ccccc2[nH]1 | 102% (inactive)
Cc1ccc(CC(=O)Nc2nc3ccccc3[nH]2)cc1C | 91.3% (inactive)
COc1ccc2sc(-c3ccc(N(C)C)cc3)c(C#CC(C)(C)O)c2c1 | 81.6% (inactive)
CSc1nnc(C)c(/C=C/Nc2ccc(Cl)cc2)n1 | 95.5% (inactive)
Cn1cc(C(=O)N/N=C/C(Br)=C\c2ccccc2)ccc1=O | 96% (inactive)
CCOc1cc(C(=O)N2CCC(CC3CC(c4ccccc4)=NO3)(C(=O)NCc3ccc(OC)cc3)CC2)cc(OCC)c1OCC (stereo not drawn) | 81.2% (inactive)
CC/C(=N\NC(=S)NC(C)C)c1ccc(OC)c(OC)c1 | 82.5% (inactive)
c1ccc(-n2c3ccccc3c3ccccc32)cc1 | 95% (inactive)
CSc1cccc(NC(=O)c2ccc(Cl)nc2)c1 | 90% (inactive)
CC(C)C[C@H](NC(=O)c1nc[nH]c1C(=O)N1CCN(C(=O)OC(C)(C)C)CC1)C(=O)OCc1ccccc1 | 84.4% (inactive)
O=C(N[C@@H](Cc1ccccc1)C(=O)CCl)OCc1ccccc1 | 104% (inactive)
C/C(=N\NC(=O)c1cccc(Cl)c1)c1cccc(NC(=O)C(C)C)c1 | 90.2% (inactive)
O=C1CC(Nc2ccc(N3CCOCC3)cc2)C(=O)N1C1CCCCC1 (stereo not drawn) | 104% (inactive)
O=C(O)CCN1C(=O)/C(=C/c2ccc(-c3nc4ccccc4s3)o2)SC1=S | 97.4% (inactive)
COc1ccc(-c2cc3nc(C)cc(N4CC(C)CC(C)C4)n3n2)cc1 (stereo not drawn) | 90.8% (inactive)
C/C(CC(=O)Nc1c(C)cc(C)cc1C)=N\NC(=O)c1cnccn1 | 102% (inactive)
O=C(OCC(=O)N1CCc2ccccc21)c1ccc(Cl)nc1 | 96.5% (inactive)
Cc1cc(NC(=O)CCS(=O)(=O)c2nc(-c3ccccc3)cc(C(F)(F)F)n2)no1 | 95.8% (inactive)
CC/C(=N\NC(=O)c1ccc(N(C)C)cc1)c1ccccc1 | 94.5% (inactive)
O=C(COn1nnc2ccc(Cl)cc21)NC12CC3CC(CC(C3)C1)C2 | 86.8% (inactive)

SMILES | viability
CCc1ccc(NC(=O)C2C3/C=C\CCCCC32)cc1 (stereo not drawn) | 89.2% (inactive)
CCOC(=O)/C=C/c1ccc2c(c1)S(=O)(=O)N(Cc1ccc(OC)cc1)[C@H]2CC(=O)OCC | 101% (inactive)
O=C(COC(=O)C1=COCCO1)Nc1ccc2c(c1)OCO2 | 98% (inactive)
CCOC(=O)c1c(C)[nH]c(N=Nc2ccccc2Cl)c1C | 82.2% (inactive)
COCCCNCCOCCOc1ccc(C)cc1Br | 89.6% (inactive)
COc1cccc(NC(=S)Nc2cc(C)cc(C)n2)c1 | 92.3% (inactive)
O=C(O)c1cc(-c2ccco2)nc2ccc(Br)cc12 | 96.8% (inactive)
CN(C)S(=O)(=O)n1cc(/C=C(\NC(=O)c2ccccc2)C(=O)NCCN2CCOCC2)c2ccccc21 | 99.1% (inactive)
CCOC(=O)c1ccc(N2CN(CCc3ccccc3)CNC2=S)cc1 | 94.3% (inactive)
CC(C)(C)c1nnc2sc(SCC(=O)c3cccs3)nn2c1=O | 101% (inactive)
CCCn1nc(NC(=O)c2ccco2)c2cc3cc(C)ccc3nc21 | 90.7% (inactive)
CNC(=O)COC(=O)c1ccccc1NC(=O)c1ccco1 | 89.6% (inactive)
COc1ccc(NC(=O)CCc2ccccc2)cc1NC(=O)c1ccco1 | 85.7% (inactive)
C=CCOc1ccc(C2N3CC4(C)CN2CC(CCC)(C3)C4=O)cc1 (stereo not drawn) | 97.2% (inactive)
CC(C(=O)Nc1nc2ccccc2[nH]1)N1C(=O)C2CC=CCC2C1=O (stereo not drawn) | 99.8% (inactive)
CCC(=O)NC(=S)Nc1ccc(-c2nc3ccccc3s2)cc1 | 98.2% (inactive)
CCOc1ccc(S(=O)(=O)n2nnc3ccccc32)cc1C(C)C | 102% (inactive)
COC(=O)c1c(-c2ccc(OC)cc2)oc2ccc(-c3cc(OC)c(OC)c(OC)c3)cc12 | 81.5% (inactive)
O=C(NCCC1=CCCCC1)NC1CCCCC1 | 105% (inactive)
CCC1CCCCN1C(=O)CSc1nnc(-c2ccc(Cl)s2)o1 (stereo not drawn) | 98% (inactive)
O=C(NCc1ccco1)c1cc2n(n1)C(C(F)(F)F)CC(c1ccc(F)cc1)N2 (stereo not drawn) | 92.2% (inactive)
O=C(CN1CCN(c2ccccn2)CC1)Nc1ccc(Cl)c(C(F)(F)F)c1 | 95.8% (inactive)

SMILES | viability
N#Cc1ccc(NC(=O)COC(=O)C2=COCCO2)cc1 | 109% (inactive)
CCOC(=O)c1c(C)oc2c1c(CN1CCN(C(=O)OCC)CC1)c(O)c1ccccc12 | 86.2% (inactive)
COc1cc2c(cc1OC)C(c1ccccc1)CC2=O (stereo not drawn) | 85.2% (inactive)
Cc1ccccc1Cn1cc(NC(=O)CSc2nc3c(c(C(F)(F)F)n2)CCc2ccccc2-3)cn1 | 90.7% (inactive)
CCO[C@H]1OC(C(=O)NCc2nc3ccccc3[nH]2)=C[C@@H](c2cn(C(C)=O)c3ccccc23)[C@@H]1CCCO | 81.8% (inactive)
CCCc1c(C)nc2c(OC)cccc2c1SCC(=O)O | 107% (inactive)
O=C(O/N=C\c1ccc(N2CCCCC2)c([N+](=O)[O-])c1)c1c(F)cccc1F | 95.2% (inactive)
c1ccc2c(c1)Cn1nc(Cc3nc4c(s3)CCCC4)nc1-2 | 108% (inactive)
COc1ccc2nc(NC(=O)NC3CCCCC3)sc2c1 | 92.6% (inactive)
CC(=O)c1ccc(N2CCN(c3ncc(C(F)(F)F)cc3Cl)CC2)cc1 | 81.7% (inactive)
O=C(Nc1ccc(Cl)cc1F)c1cccc2ccccc12 | 95.1% (inactive)
CCc1ccccc1NC(=O)CNC(=O)c1cc(C2CC2)nn1-c1ccccc1 | 93.1% (inactive)
O=C(NCc1ccc2c(c1)OCO2)Nc1ccc2ccccc2c1 | 86.2% (inactive)
CCN(CC)C(=O)CSc1nnc2nnc3cc(OC)ccc3n12 | 102% (inactive)
CN1C/C(=N\S(=O)(=O)c2ccccc2)N(C)C1=O | 92.3% (inactive)
Cn1cccc1/C=C1/C(=O)NC(=O)N(Cc2ccc(F)cc2)C1=O | 92.6% (inactive)
COCCNC(=S)N/N=C1\CC(C)CC(C)(C)C1 (stereo not drawn) | 94.2% (inactive)
CC(=O)Nc1cccc(-n2nnc(SCC(=O)Nc3ccc(F)c(Cl)c3)n2)c1 | 91.8% (inactive)
COC(=O)CN1C(CN2CCOCC2)=Nc2ccc(Br)cc2C1c1ccccc1 (stereo not drawn) | 89.5% (inactive)
CSc1ccc(/C=C/C(=O)Nc2ccccc2)cc1 | 92.7% (inactive)

From PubChem BioAssay AID434958 (Southern Research Specialized Biocontainment Screening …, 2010)
